This note sets out measurements from PubChem BioAssay.

Activity calls are given as the source filed them. The rule behind the calls is not given here.

The target of the test is Pantothenate synthetase (Mycobacterium tuberculosis (strain ATCC 25618 / H37Rv)) (UniProt P9WIL5). Description: Recombinant Mtb pantothenate synthetase (PanC) inhibitors, coupled enzyme, confirmatory (AID 375).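 Note: 0% = full reaction with vehicle and 100% = no enzyme background.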 Particulars: coupled enzyme assay; at 10 µM, stronger effect = higher value.
Chain of Pantothenate synthetase (Mycobacterium tuberculosis (strain ATCC 25618 / H37Rv)) (P9WIL5 whole entry, looked up): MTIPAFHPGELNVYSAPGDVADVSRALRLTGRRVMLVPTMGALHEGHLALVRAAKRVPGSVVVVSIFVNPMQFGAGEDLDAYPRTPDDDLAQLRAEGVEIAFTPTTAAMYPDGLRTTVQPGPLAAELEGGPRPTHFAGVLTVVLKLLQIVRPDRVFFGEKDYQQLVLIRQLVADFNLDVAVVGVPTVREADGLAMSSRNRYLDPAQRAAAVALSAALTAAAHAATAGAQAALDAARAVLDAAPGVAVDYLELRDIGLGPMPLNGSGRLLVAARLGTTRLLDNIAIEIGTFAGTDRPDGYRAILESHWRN
`O=C(Cn1cnc2ccccc2c1=O)NCCC(=O)N1CCN(c2ccccc2)CC1`: the inhibition is 0% (inactive).
Take `COC(=O)CSc1nc2ncc(Cl)cc2[nH]1`: the inhibition is 1% (inactive).
Regarding `COCCn1c(C)cc(C(=O)COC(=O)c2ccc(N3CCCC3=O)cc2)c1C`, the inhibition was 2% (inactive).
Consider `COc1ccc2cnn(-c3ccccc3)c(=O)c2c1OC`, for which the inhibition is 6% (inactive).
In the case of `CCOC(=O)N1CCN(c2c(N3CCN(c4ccccn4)CC3)c(=O)c2=O)CC1`, the inhibition was 0% (inactive).
With `Cc1ccc(C(C(=O)NC(C)(C)C)N(C(=O)c2csnn2)c2cccc(F)c2)o1` (stereo not given) the figure was 0% (inactive).
Turning to `O=C(COc1ccc(Cl)cc1)NCc1nnc(SCC(=O)Nc2ccc3c(c2)OCCO3)o1`, the inhibition is 3% (inactive).
Regarding `Fc1cccc2sc(Nc3nnc(-c4ccco4)o3)nc12`, the inhibition is 8% (inactive).
As for `CCN(CC)CCCNC1CCS(=O)(=O)C1` (stereo not given), the inhibition was 1% (inactive).
`O=C(c1cccn2c(=O)c3cc(Cl)ccc3nc12)N1CCOCC1`: the inhibition is 3% (inactive).
Turning to `Cc1noc(NS(=O)(=O)c2ccc(NC(=O)CCC3CCCC3)cc2)c1C`, the inhibition is 0% (inactive).
On to `COc1ccc(OC)c(C2=NOC(C(=O)Nc3cccnc3)C2)c1` (stereo not given), for which the inhibition was 0% (inactive).
As to `COc1cccc(-c2nnc3sc(C4CCCCC4)nn23)c1`, the inhibition was 4% (inactive).
For `CCC(C)(C)n1nnnc1C(c1ccccc1OC)N1CCSCC1` (stereo not given), the inhibition is 5% (inactive).
With `COc1ccccc1NC(=O)N1c2ccc(F)cc2CCC1C` (stereo not given) the figure was 8% (inactive); with `Cc1ccccc1-n1c(SCc2c(C)noc2C)nnc1-c1ccncc1`, 0% (inactive).
With `Cn1cccc1Cc1nnc(SCC(=O)Nc2ccc(F)cc2)n1-c1ccc(F)cc1` the figure was 4% (inactive); with `CC(=O)Nc1ccccc1-c1nc2ccc(C(=O)N3CCN(c4ccccc4)CC3)cc2[nH]c1=O`, 7% (inactive).
With `O=C(Nc1ccc(S(=O)(=O)NC2CCCC2)cc1)c1cnccn1` the figure was 0% (inactive); with `Cc1ccc(NC(=O)CSc2nnc(-c3cnccn3)n2Cc2ccco2)cc1C`, 0% (inactive).
